Reference: ChEMBL document CHEMBL1961873, “Compounds: GSK PKIS; Assays: Nanosyn kinase panel” (2012)

Target: Tyrosine-protein kinase Fer (Homo sapiens) (UniProt P16591)
Details: at 1 µM

Tyrosine-protein kinase Fer (Homo sapiens), sequence (P16591 whole entry, looked up): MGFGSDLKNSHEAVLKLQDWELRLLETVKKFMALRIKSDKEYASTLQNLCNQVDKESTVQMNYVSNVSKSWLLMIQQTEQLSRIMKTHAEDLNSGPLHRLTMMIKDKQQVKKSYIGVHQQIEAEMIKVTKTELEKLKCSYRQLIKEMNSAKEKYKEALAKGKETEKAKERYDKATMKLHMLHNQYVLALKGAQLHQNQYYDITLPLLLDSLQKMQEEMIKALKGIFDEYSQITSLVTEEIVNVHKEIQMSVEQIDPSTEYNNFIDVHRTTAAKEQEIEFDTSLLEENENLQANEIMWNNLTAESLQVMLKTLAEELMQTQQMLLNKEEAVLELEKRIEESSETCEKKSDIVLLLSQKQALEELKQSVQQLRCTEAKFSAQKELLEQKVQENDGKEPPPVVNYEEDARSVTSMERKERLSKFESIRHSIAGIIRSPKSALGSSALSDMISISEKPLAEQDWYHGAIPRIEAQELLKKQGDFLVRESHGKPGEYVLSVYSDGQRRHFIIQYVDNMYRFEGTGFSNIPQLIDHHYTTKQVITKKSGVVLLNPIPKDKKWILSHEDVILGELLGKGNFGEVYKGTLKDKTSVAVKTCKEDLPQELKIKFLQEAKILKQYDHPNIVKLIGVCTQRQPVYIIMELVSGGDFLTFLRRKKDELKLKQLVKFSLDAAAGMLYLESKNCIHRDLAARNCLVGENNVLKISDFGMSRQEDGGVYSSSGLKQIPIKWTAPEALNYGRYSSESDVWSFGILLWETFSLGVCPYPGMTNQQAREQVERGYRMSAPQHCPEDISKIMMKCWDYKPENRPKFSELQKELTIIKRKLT

SMILES	inhibition
COc1cccc(-n2ncc3c(N/N=C/c4ccc(C(=O)NCCN(C)C)cc4)ncnc32)c1	1.12%
O=C(O[C@H]1CN[C@H](C#Cc2cc3ncnc(Nc4ccc5c(cnn5Cc5ccccc5)c4)c3s2)C1)N1CCOCC1	0.92%
COc1cc(N2CCN(C(C)C)CC2)ccc1Nc1nc(Nc2cccc(F)c2C(=O)O)c2cc[nH]c2n1	75.6%
COC(=O)Nc1nc2ccc(Oc3ccc(NC(=O)Nc4cc(C(F)(F)F)ccc4F)cc3)cc2s1	6.3%
CCS(=O)(=O)c1ccc(OC)c(Nc2ncc(-c3cccc(C(C)=O)c3)o2)c1	3.06%
CN(C)CCNC(=O)Nc1ccc(N(C)c2ccnc(Nc3ccc(CS(C)(=O)=O)cc3)n2)cc1	12.4%
CC1(C)CC(n2cnc(-c3ccc(F)cc3)c2-c2ccnc(N)n2)CC(C)(C)N1	0.17%
CCS(=O)(=O)c1ccc(OC)c(Nc2ncc(-c3cccc(F)c3)o2)c1	8.9%
Fc1cccc(COc2ccc(Nc3ncncc3C#Cc3ccccc3)cc2Cl)c1	6.06%
COc1ccccc1-c1cc(/C=C2\C(=O)Nc3ncc(Br)cc32)cc(Br)c1O	9.31%
OCCCNc1nccc(-c2c(-c3ccc(F)cc3)nn3cc(C(F)(F)F)ccc23)n1	2.56%
NS(=O)(=O)c1ccc(N/N=C2\C(=O)Nc3cccc(CCc4ccncc4)c32)cc1	5.66%
O=C1Nc2ccccc2/C1=C1\CCc2cc(O)ccc21	22.1%
COc1cccc(Nc2nccc(-c3cnn4ncccc34)n2)c1	48%
CS(=O)(=O)Nc1ccc(-c2cc(-c3ccccc3)cc(C(N)=O)c2N)cc1	1.1%
